# About 79,000 compounds went through this panel and 15% of them were active in at least one assay; those are over-represented in the sample as a whole. A number with no mark means an inactive call. Active and inactive are the calls of the source. Rule as the data show it: active = growth inhibition above about 70%; inactive = the rest.
# Columns and labels:
# [1] = NCI Yeast Anticancer Drug Screen. Data for the rad52 strain (AID 147);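 also: 0% = growth of vehicle-treated control cultures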; conditions: S. cerevisiae rad52 mutant growth inhibition, active compounds read high
# Summary of the method: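 Screen used a yeast mutant impaired in DNA repair. After compound exposure, growth was measured. Values reflect inhibition compared with vehicle-treated cells.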
# [2] = NCI Yeast Anticancer Drug Screen. Data for the wt1 strain (AID 149);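 also: 0% = growth of vehicle-treated wt1 cultures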; conditions: S. cerevisiae wt1 strain (SPY 50644) growth inhibition, active compounds read high
# Summary of the method: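 Growth inhibition read against vehicle controls after compound exposure of the wt1 yeast strain.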
# [3] = NCI Yeast Anticancer Drug Screen. Data for the rad50EPP+ strain (AID 151);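 also: 0% = growth of vehicle-treated control cultures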; conditions: S. cerevisiae rad50 mutant strain, active compounds read high
# Summary of the method: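 Exposing the rad50EPP+ strain to each compound, growth was compared with vehicle-only cultures to give inhibition.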
# [4] = NCI Yeast Anticancer Drug Screen. Data for the mgt1 strain (AID 153); conditions: S. cerevisiae mgt1 mutant growth inhibition, active compounds read high
# Summary of the method: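 Genetically defined yeast (mgt1) treated with compound; inhibition of growth expressed against vehicle-treated controls.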
# [5] = NCI Yeast Anticancer Drug Screen. Data for the rad50 strain (AID 155);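 also: 0% = growth of vehicle-only cultures of the same strain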; conditions: S. cerevisiae rad50 strain growth inhibition, active compounds read high
# Summary of the method: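 Readout: growth inhibition relative to vehicle-treated cultures. Compound exposure was carried out in a genetically defined yeast strain deficient in DNA damage repair.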
# [6] = NCI Yeast Anticancer Drug Screen. Data for the mec2-1 strain (AID 157); conditions: S. cerevisiae mec2-1 strain, active compounds read high
# Summary of the method: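 Readout is yeast growth inhibition, normalised to vehicle-treated controls, in the mec2-1 strain exposed to compound.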
# [7] = NCI Yeast Anticancer Drug Screen. Data for the rad14 strain (AID 159);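 also: 0% = growth of vehicle-treated control cultures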; conditions: S. cerevisiae rad14 strain growth inhibition, active compounds read high
# Summary of the method: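 Growth inhibition vs vehicle controls; genetically altered yeast strain (DNA damage repair defect) treated with test compounds.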
# [8] = NCI Yeast Anticancer Drug Screen. Data for the sgs1 mgt1 strain (AID 161);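 also: 0% = growth of cultures given vehicle only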; conditions: S. cerevisiae sgs1 mgt1 strain, active compounds read high
# Summary of the method: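 Yeast cells carrying a defined DNA-repair defect were exposed to test compounds. Growth inhibition was measured relative to vehicle-treated controls.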
# [9] = NCI Yeast Anticancer Drug Screen. Data for the CLN2oe strain (AID 163);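 also: 0% = growth of vehicle-only control cultures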; conditions: S. cerevisiae CLN2oe strain, active compounds read high
# Summary of the method: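 Values reflect how much compound exposure reduced yeast growth, referenced to vehicle-exposed cells. Assay organism is a strain with a defined genetic change affecting cell-cycle control.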
# [10] = NCI Yeast Anticancer Drug Screen. Data for the bub3 strain (AID 167); conditions: S. cerevisiae bub3 mutant strain, active compounds read high
# Summary of the method: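 Readout: yeast growth inhibition, expressed relative to vehicle-only wells. The test organism is a mutant strain from a panel with lesions in DNA repair or checkpoint genes.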
# [11] = NCI Yeast Anticancer Drug Screen. Data for the mlh1 strain (AID 171);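 also: 0% = growth of vehicle-treated control cultures of the same strain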; conditions: S. cerevisiae mlh1 strain growth inhibition, active compounds read high
# Summary of the method: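 Steps: expose the defined-mutant yeast strain to compound; expose a parallel culture to vehicle; measure growth; express compound effect as inhibition relative to the vehicle culture.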
# [12] = NCI Yeast Anticancer Drug Screen. Data for the sgs1 strain (AID 173);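 also: 0% = growth of vehicle-only control cultures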; conditions: S. cerevisiae sgs1 mutant, active compounds read high
# Summary of the method: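 Treat defined-mutant yeast with compound; measure growth; calculate inhibition relative to vehicle-treated cells.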
# [13] = NCI Yeast Anticancer Drug Screen. Data for the mlh1 rad18 strain (AID 175); conditions: S. cerevisiae mlh1 rad18 strain growth inhibition, active compounds read high
# Summary of the method: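 Test agents were incubated with a yeast strain of defined genotype (DNA damage repair defect). Inhibition of growth was derived by comparison with vehicle-exposed cultures.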
# [14] = NCI Yeast Anticancer Drug Screen. Data for the rad18 strain (AID 177); conditions: S. cerevisiae rad18 mutant growth inhibition, active compounds read high
# Summary of the method: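 A genetically defined yeast mutant impaired in DNA damage repair was treated with test compounds, then its growth was measured against cultures receiving vehicle alone.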
# [15] = NCI Yeast Anticancer Drug Screen. Data for the cln2 rad14 strain (AID 165);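 also: 0% = growth equal to vehicle treated cultures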; conditions: S. cerevisiae cln2 rad14 strain, active compounds read high
# Summary of the method: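 Relative to vehicle controls, growth inhibition of compound-treated cln2 rad14 yeast was recorded.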
# [16] = NCI Yeast Anticancer Drug Screen. Data for the wt2 strain (AID 169);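 also: 0% = growth of vehicle-treated yeast cultures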; conditions: S. cerevisiae wt2 strain growth inhibition, active compounds read high
# Summary of the method: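 Values express reduction in yeast growth under compound treatment, referenced to vehicle-treated cells.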
# [17] = at 5.0 µM (retest, dose inferred, filed as 0.5)
# [18] = at 50.0 µM (retest, dose inferred, filed as 5.0)
smiles,measurement,setting,value
CCC1(O)C(=O)OCc2c1cc1n(c2=O)Cc2cc3ccccc3nc2-1 (stereo not drawn),growth inhibition,[1]; at 1.2 µM,73% (active)
same,growth inhibition,[1]; at 3.7 µM,92% (active)
same,growth inhibition,[1]; at 11.0 µM,95% (active)
same,growth inhibition,[1]; at 33.0 µM,94% (active)
same,growth inhibition,[1]; at 100.0 µM,95% (active)
same,growth inhibition,[2]; at 1.2 µM,-3%
same,growth inhibition,[2]; at 3.7 µM,28%
same,growth inhibition,[2]; at 11.0 µM,15%
same,growth inhibition,[2]; at 33.0 µM,5%
same,growth inhibition,[2]; at 100.0 µM,13%
same,growth inhibition,[3]; at 1.2 µM,29%
same,growth inhibition,[3]; at 3.7 µM,54%
same,growth inhibition,[3]; at 11.0 µM,70% (active)
same,growth inhibition,[3]; at 33.0 µM,75% (active)
same,growth inhibition,[3]; at 100.0 µM,86% (active)
same,growth inhibition,[4]; at 1.2 µM,-11%
same,growth inhibition,[4]; at 3.7 µM,-3%
same,growth inhibition,[4]; at 11.0 µM,-4%
same,growth inhibition,[4]; at 33.0 µM,-3%
same,growth inhibition,[4]; at 100.0 µM,10%
same,growth inhibition,[5]; at 1.2 µM,74% (active)
same,growth inhibition,[5]; at 3.7 µM,91% (active)
same,growth inhibition,[5]; [17],94% (active)
same,growth inhibition,[5]; at 11.0 µM,95% (active)
same,growth inhibition,[5]; at 33.0 µM,94% (active)
same,growth inhibition,[5]; [18],96% (active)
same,growth inhibition,[5]; at 50.0 µM,86.2% (active)
same,growth inhibition,[5]; at 100.0 µM,94% (active)
same,growth inhibition,[6]; at 1.2 µM,-9%
same,growth inhibition,[6]; at 3.7 µM,-2%
same,growth inhibition,[6]; [17],21%
same,growth inhibition,[6]; at 11.0 µM,23%
same,growth inhibition,[6]; at 33.0 µM,36%
same,growth inhibition,[6]; [18],89% (active)
same,growth inhibition,[6]; at 50.0 µM,77.2% (active)
same,growth inhibition,[6]; at 100.0 µM,82% (active)
same,growth inhibition,[7]; at 1.2 µM,-4%
same,growth inhibition,[7]; at 3.7 µM,7%
same,growth inhibition,[7]; at 11.0 µM,5%
same,growth inhibition,[7]; at 33.0 µM,12%
same,growth inhibition,[7]; at 100.0 µM,24%
same,growth inhibition,[8]; [17],23%
same,growth inhibition,[8]; [18],56%
same,growth inhibition,[8]; at 50.0 µM,47.5%
same,growth inhibition,[9]; at 1.2 µM,12%
same,growth inhibition,[9]; at 3.7 µM,26%
same,growth inhibition,[9]; at 11.0 µM,33%
same,growth inhibition,[9]; at 33.0 µM,18%
same,growth inhibition,[9]; at 100.0 µM,41%
same,growth inhibition,[10]; at 1.2 µM,-14%
same,growth inhibition,[10]; at 3.7 µM,9%
same,growth inhibition,[10]; [17],12%
same,growth inhibition,[10]; at 11.0 µM,-3%
same,growth inhibition,[10]; at 33.0 µM,1%
same,growth inhibition,[10]; [18],27%
same,growth inhibition,[10]; at 50.0 µM,-24.9%
same,growth inhibition,[10]; at 100.0 µM,10%
same,growth inhibition,[11]; at 1.2 µM,-5%
same,growth inhibition,[11]; at 3.7 µM,13%
same,growth inhibition,[11]; at 11.0 µM,15%
same,growth inhibition,[11]; at 33.0 µM,2%
same,growth inhibition,[11]; at 100.0 µM,15%
same,growth inhibition,[12]; at 1.2 µM,1%
same,growth inhibition,[12]; at 3.7 µM,15%
same,growth inhibition,[12]; at 11.0 µM,23%
same,growth inhibition,[12]; at 33.0 µM,35%
same,growth inhibition,[12]; at 100.0 µM,48%
same,growth inhibition,[13]; [17],36%
same,growth inhibition,[13]; [18],70% (active)
same,growth inhibition,[13]; at 50.0 µM,-27.3%
same,growth inhibition,[14]; at 1.2 µM,-6%
same,growth inhibition,[14]; at 3.7 µM,15%
same,growth inhibition,[14]; at 11.0 µM,21%
same,growth inhibition,[14]; at 33.0 µM,4%
same,growth inhibition,[14]; at 100.0 µM,7%
CC[PH+](CC)CC.CC[PH+](CC)CC.[Au],growth inhibition,[1]; at 1.2 µM,16%
same,growth inhibition,[1]; at 3.7 µM,21%
same,growth inhibition,[1]; at 11.0 µM,33%
same,growth inhibition,[1]; at 33.0 µM,80% (active)
same,growth inhibition,[1]; at 100.0 µM,99% (active)
same,growth inhibition,[2]; at 1.2 µM,6%
same,growth inhibition,[2]; at 3.7 µM,30%
same,growth inhibition,[2]; at 11.0 µM,36%
same,growth inhibition,[2]; at 33.0 µM,43%
same,growth inhibition,[2]; at 100.0 µM,98% (active)
same,growth inhibition,[3]; at 1.2 µM,27%
same,growth inhibition,[3]; at 3.7 µM,39%
same,growth inhibition,[3]; at 11.0 µM,40%
same,growth inhibition,[3]; at 33.0 µM,60%
same,growth inhibition,[3]; at 100.0 µM,97% (active)
same,growth inhibition,[4]; at 1.2 µM,16%
same,growth inhibition,[4]; at 3.7 µM,21%
same,growth inhibition,[4]; at 11.0 µM,28%
same,growth inhibition,[4]; at 33.0 µM,46%
same,growth inhibition,[4]; at 100.0 µM,98% (active)
same,growth inhibition,[5]; at 1.2 µM,24%
same,growth inhibition,[5]; at 3.7 µM,39%
same,growth inhibition,[5]; [17],22%
same,growth inhibition,[5]; at 11.0 µM,50%
same,growth inhibition,[5]; at 33.0 µM,92% (active)
same,growth inhibition,[5]; [18],95% (active)
same,growth inhibition,[5]; at 50.0 µM,89.2% (active)
same,growth inhibition,[5]; at 100.0 µM,99% (active)
same,growth inhibition,[6]; at 1.2 µM,14%
same,growth inhibition,[6]; at 3.7 µM,24%
same,growth inhibition,[6]; [17],52%
same,growth inhibition,[6]; at 11.0 µM,55%
same,growth inhibition,[6]; at 33.0 µM,90% (active)
same,growth inhibition,[6]; [18],99% (active)
same,growth inhibition,[6]; at 50.0 µM,94.2% (active)
same,growth inhibition,[6]; at 100.0 µM,98% (active)
same,growth inhibition,[7]; at 1.2 µM,15%
same,growth inhibition,[7]; at 3.7 µM,30%
same,growth inhibition,[7]; at 11.0 µM,34%
same,growth inhibition,[7]; at 33.0 µM,86% (active)
same,growth inhibition,[7]; at 100.0 µM,99% (active)
same,growth inhibition,[8]; [17],-11%
same,growth inhibition,[8]; [18],94% (active)
same,growth inhibition,[8]; at 50.0 µM,89.4% (active)
same,growth inhibition,[9]; at 1.2 µM,2%
same,growth inhibition,[9]; at 3.7 µM,20%
same,growth inhibition,[9]; at 11.0 µM,23%
same,growth inhibition,[9]; at 33.0 µM,54%
same,growth inhibition,[9]; at 100.0 µM,97% (active)
same,growth inhibition,[15]; [17],27%
same,growth inhibition,[15]; [18],93% (active)
same,growth inhibition,[15]; at 50.0 µM,89.2% (active)
same,growth inhibition,[10]; at 1.2 µM,8%
same,growth inhibition,[10]; at 3.7 µM,16%
same,growth inhibition,[10]; [17],-25%
same,growth inhibition,[10]; at 11.0 µM,21%
same,growth inhibition,[10]; at 33.0 µM,79% (active)
same,growth inhibition,[10]; [18],97% (active)
same,growth inhibition,[10]; at 50.0 µM,89.3% (active)
same,growth inhibition,[10]; at 100.0 µM,98% (active)
same,growth inhibition,[16]; at 1.2 µM,-13%
same,growth inhibition,[16]; at 3.7 µM,-9%
same,growth inhibition,[16]; at 11.0 µM,21%
same,growth inhibition,[16]; at 33.0 µM,98% (active)
same,growth inhibition,[16]; at 100.0 µM,99% (active)
same,growth inhibition,[11]; at 1.2 µM,30%
same,growth inhibition,[11]; at 3.7 µM,49%
same,growth inhibition,[11]; at 11.0 µM,41%
same,growth inhibition,[11]; at 33.0 µM,54%
same,growth inhibition,[11]; at 100.0 µM,99% (active)
same,growth inhibition,[12]; at 1.2 µM,28%
same,growth inhibition,[12]; at 3.7 µM,39%
same,growth inhibition,[12]; at 11.0 µM,41%
same,growth inhibition,[12]; at 33.0 µM,90% (active)
same,growth inhibition,[12]; at 100.0 µM,99% (active)
same,growth inhibition,[13]; [17],34%
same,growth inhibition,[13]; [18],98% (active)
same,growth inhibition,[13]; at 50.0 µM,89% (active)
same,growth inhibition,[14]; at 1.2 µM,12%
same,growth inhibition,[14]; at 3.7 µM,16%
same,growth inhibition,[14]; at 11.0 µM,32%
same,growth inhibition,[14]; at 33.0 µM,92% (active)
same,growth inhibition,[14]; at 100.0 µM,98% (active)

# From PubChem BioAssay (NCI)
